Measurements as given in PubChem BioAssay (NCI).
This is part of a sample that, as a whole, favours compounds with a hit. Of some 83,000 tested, about 20% had one in any assay.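 Cells were grown in 96-well plates and exposed to the test compound at a single concentration for 48 hours; results are reported as percent growth, with values below 10 considered active.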 Active and inactive are the calls of the source.

Each compound was assayed on NCI-H522 lung (assay: NCI-60 one-dose screen, 48 h (100 = growth as untreated, 0 = no growth, -100 = all killed)). Conditions: 10 µM unless noted.
With Cc1ccc(OCCOCCOCCOCCOc2ccc(C)n(O)c2=S)c(=S)n1O the growth was 17.9% (inactive). With CCN(CC)CCCC(Nc1c2ccc(Cl)cc2nc2ccc(OC)cc12)c1ccncc1 (stereo not given) the growth was 83.3% (inactive). COc1cccc(C2C3=C(COC3=O)N(CCO)c3cc4c(cc32)OCCO4)c1 (stereo not given) was tested, and the growth was -14.6% (active). In the case of CN(C)CC1C(=O)O[C@H]2[C@H]1CC/C(COC(=O)NCc1ccc(Cn3c(=O)sn(CCCI)c3=O)cc1)=C\CC[C@@]1(C)O[C@@H]21 (stereo not given in full), the growth is reported as -84.3% (active). With CC(C)=CC(=O)C1C(=O)c2ccccc2C1=O the growth was 87.2% (inactive). In the case of Cn1cc(-c2ccc3c(Nc4cccc(NC(=O)Nc5cccc(F)c5)c4)ncnc3c2)cn1, the growth is reported as 26.5% (inactive). For COc1cc2c(c(OC)c1OC)C(=O)CC(c1cccc(C(=O)Nc3ccc(Br)cc3)c1)O2 (stereo not given), the growth was 48.5% (inactive). COc1cc2nc3cc([N+](=O)[O-])ccc3c(NCCCNCCO)c2cc1OC was tested, and the growth was -52% (active). In the case of CCOC(=O)C1=CCC(n2cc(F)c(=O)[nH]c2=O)O1 (stereo not given), the growth is reported as 112% (inactive). In the case of Cc1nc2sc(C(=O)Nc3ccccc3)c(N)c2cc1C(O)c1ccccc1 (stereo not given), the growth is reported as 12.8% (inactive). With C=C(CNCCO)[C@@H]1CC[C@]2(CO)CC[C@]3(C)[C@H](CC[C@@H]4[C@@]5(C)CCC(NCCO)C(C)(C)[C@@H]5CC[C@]43C)[C@@H]12 (stereo not given in full) the growth was 66.6% (inactive). COC(=O)CCc1c(/C=C2\N=C(c3ccc[nH]3)C=C2OC)[nH]c(C)c1C(=O)OCc1ccccc1 was tested, and the growth was -20.3% (active). In the case of CSc1nc(N)c2c(n1)NC(c1ccccc1)C1CCc3ccccc3C1=N2 (stereo not given), the growth is reported as 45.9% (inactive). For CC(CN)[C@@H]1CC[C@]2(CO)CC[C@]3(C)[C@H](CC[C@@H]4[C@@]5(C)CCC(NCCO)C(C)(C)[C@@H]5CC[C@]43C)[C@@H]12 (stereo not given in full), the growth was 59.3% (inactive). In the case of O=S(=O)(c1ccc(NCSc2nc3ccccc3s2)cc1)c1ccc(NCSc2nc3ccccc3s2)cc1, the growth is reported as 69.7% (inactive). COc1ccc(Cn2cc(C(=O)N=Nc3c(O)[nH]c4ccc(Br)cc34)nn2)cc1 was tested, and the growth was 89.1% (inactive). In the case of Oc1ccc(C(c2ccc(O)cc2)c2ccc(Cl)cn2)cc1, the growth is reported as 57.6% (inactive). O=C(Nc1cccc(Cn2c(=O)[nH]c3ccc(Oc4ncccn4)cc3c2=O)c1)c1cccc(Cl)c1 was tested, and the growth was 61.5% (inactive). With Cc1ccc(C(=O)Nc2ccc(CN3CCN(C)CC3)c(C(F)(F)F)c2)cc1C#Cc1cnc(N)c2ccccc12 the growth was -44.3% (active). C[C@H]1c2ccccc2CN1CCCOc1cc2c(cc1OCC1CC1)C1(CCCC1)C(N)=N2 was tested, and the growth was 73.7% (inactive). For CC1=C2[C@@H](CC1)[C@]1(C)O[C@@](C(C)C)(C[C@H]1OC(=O)CO)[C@H]2OC(=O)CCCc1ccccc1, the growth was 45.1% (inactive). With Oc1ccc(Cc2ccc(O)c3ncccc23)c2cccnc12 the growth was -10.8% (active). In the case of C=C(c1ccc(OC)c(/C=C/C(=O)c2cc(OC)c(OC)c(OC)c2)c1)c1cc(OC)c(OC)c(OC)c1, the growth is reported as -19.3% (active). COc1ccc(-c2nc(SCCC(C)C)nc(N/N=C(/C)c3ccc(N)cc3)c2C#N)cc1 was tested, and the growth was 90.6% (inactive). In the case of CCCCC1=C(Br)C(=O)c2ncccc2C1=O, the growth is reported as 74.3% (inactive). In the case of COc1ccc(/C(C)=C(\c2ccc(Cl)cc2)c2ccc(OCCCN(C)C)cc2)cc1, the growth is reported as 76.7% (inactive). With CC(=O)/C(Br)=C/c1ccc(Br)o1 the growth was 55.7% (inactive). For CC(C)n1nc(-c2ccc3oc(N)nc3c2)c2c(N)ncnc21, the growth was 2.22% (active). For CCCNNC(=O)c1ccc(CNC(=O)/C=C/c2ccccc2)cc1, the growth was 38.3% [2.5 µM] (inactive). In the case of O=C(Nc1ncc(Cc2ccc(Cl)cc2)s1)C1=NCCCCN1, the growth is reported as 82.1% (inactive). COc1cc2c(c(OC)c1OC)CCC(c1cccc(C(=O)Nc3ccc([N+](=O)[O-])cc3)c1)O2 (stereo not given) was tested, and the growth was 49.6% (inactive). With C=CCn1c(SCC(=O)Nc2ccc(C(=O)/C=C/c3ccc(Cl)cc3)cc2)nnc1-c1ccccc1 the growth was 82.2% (inactive). c1ccc(Cn2cc3c(c2)-c2nc(Nc4ccccc4)ncc2CC3)cc1 was tested, and the growth was 80% [100 µM] (inactive). For Clc1nc(N2CCC[N+]3(CC2)CC[N+]2(CCCNCC2)CC3)nc(N2CCC[N+]3(CC2)CC[N+]2(CCCNCC2)CC3)n1 (stereo not given), the growth was 94% (inactive). C#C[C@]1(O)CC[C@H]2[C@@H]3CC=C4c5sc(-c6ccccc6)nc5CC[C@]4(C)[C@H]3CC[C@@]21C was tested, and the growth was 77.9% (inactive).
